# Values joined by “and” are separate entries in the source; they are usually repeats but may differ in a detail not shown here. Equal values may be shown once. Inconclusive results are not listed. Active and inactive are the calls of the source. Rule for the calls, unless noted: active = hit-call score of the fitted dose curve at least 0.9, where 1 is the maximum; inconclusive = response in the unintended direction; inactive = score below 0.9.
# Tests used:
# [1] = read-out: matrix metalloproteinase-10 (MMP10), MMP10 (gene 4319); assay: LTEA_HepaRG_MMP10: Life Technologies and Expression Analysis (LTEA) Assay for matrix metalloproteinase-10 (MMP10) using HepaRG (AID 2283517; active = hit-call score of the fitted dose curve at least 0.9, where 1 is the maximum; inactive = score below 0.9); details: mRNA level, 48 h; actives raise or lower the signal
# Procedure, shortened: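 Transcript levels come from Fluidigm qRT-PCR normalized to three housekeeping genes, with curves fitted bidirectionally against 0.5% DMSO. Human HepaRG cells were dosed for 48 hours at concentrations up to 100 uM.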
# MYC, MYC (gene 4609) = assay: LTEA_HepaRG_MYC: Life Technologies and Expression Analysis (LTEA) Assay for MYC using HepaRG (AID 2283518; active = hit-call score of the fitted dose curve at least 0.9, where 1 is the maximum; inactive = score below 0.9); details: mRNA level, 48 h; actives raise or lower the signal
# Procedure, shortened: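 qRT-PCR read-out of MYC transcript (Fluidigm TaqMan, housekeeping-normalized) after 48 h chemical exposure of HepaRG cells; eight concentrations, top 100 uM, half-log steps. Bidirectional curve fitting against 0.5% DMSO vehicle baseline.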
# [2] = read-out: matrix metalloproteinase-3 (MMP3), MMP3 (gene 4314); assay: LTEA_HepaRG_MMP3: Life Technologies and Expression Analysis (LTEA) Assay for matrix metalloproteinase-3 (MMP3) using HepaRG (AID 2283519; active = hit-call score of the fitted dose curve at least 0.9, where 1 is the maximum; inactive = score below 0.9); details: mRNA level, 48 h; actives raise or lower the signal
# Procedure, shortened: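 qRT-PCR read-out of MMP3 mRNA (normalised to three housekeeping genes) in HepaRG liver cells after 48 h chemical exposure; 8-point half-log series, top 100 uM, 0.5% DMSO vehicle. Bidirectional curve fitting against DMSO baseline.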
# [3] = read-out: Paternally Expressed 10 (PEG10), PEG10 (gene 23089); assay: LTEA_HepaRG_PEG10: Life Technologies and Expression Analysis (LTEA) Assay for Paternally Expressed 10 (PEG10) using HepaRG (AID 2283520; active = hit-call score of the fitted dose curve at least 0.9, where 1 is the maximum; inactive = score below 0.9); details: mRNA level, 48 h; actives raise or lower the signal
# Procedure, shortened: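 After 48 h exposure of differentiated HepaRG cells (0.5% DMSO vehicle, eight concentrations up to 100 uM, duplicates), PEG10 mRNA was measured by TaqMan qRT-PCR. Values were normalised to endogenous control genes and analysed bidirectionally against vehicle.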
# [4] = read-out: Phosphatase and tensin (PTEN), PTEN (gene 5728); assay: LTEA_HepaRG_PTEN: Life Technologies and Expression Analysis (LTEA) Assay for Phosphatase and tensin (PTEN) using HepaRG (AID 2283523; active = hit-call score of the fitted dose curve at least 0.9, where 1 is the maximum; inactive = score below 0.9); details: mRNA level, 48 h; actives raise or lower the signal
# Procedure, shortened: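 HepaRG, 48 h exposure, 8-pt half-log series from 100 uM top, 0.5% DMSO vehicle, duplicates. Readout: Fluidigm qRT-PCR of PTEN transcript; housekeeping normalization (ACTB, GAPDH, POLR2A). Gain or loss fitted relative to DMSO baseline.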
# [5] = read-out: solute carrier (SLC22A1), SLC22A1 (gene 6580); assay: LTEA_HepaRG_SLC22A1: Life Technologies and Expression Analysis (LTEA) Assay for solute carrier (SLC22A1) using HepaRG (AID 2283524; active = hit-call score of the fitted dose curve at least 0.9, where 1 is the maximum; inactive = score below 0.9); details: mRNA level, 48 h; actives raise or lower the signal
# Procedure, shortened: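 qRT-PCR readout (TaqMan, Fluidigm arrays) of SLC22A1 transcript, normalized to three housekeeping genes; bidirectional curve fit relative to 0.5% DMSO vehicle. Differentiated human HepaRG cells, 48 h chemical exposure, top concentration 100 uM, half-log steps, eight points.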
# [6] = read-out: succinate dehydrogenase complex iron sulfur subunit B (SDHB), SDHB (gene 6390); assay: LTEA_HepaRG_SDHB: Life Technologies and Expression Analysis (LTEA) Assay for succinate dehydrogenase complex iron sulfur subunit B (SDHB) using HepaRG (AID 2283528; active = hit-call score of the fitted dose curve at least 0.9, where 1 is the maximum; inactive = score below 0.9); details: mRNA level, 48 h; actives raise or lower the signal
# Procedure, shortened: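 A human HepaRG culture in serum-free induction medium received test chemicals for 48 h over an eight-point range capped at 100 uM. SDHB expression change was quantified by qRT-PCR.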
# [7] = read-out: Signal transducer and activator of transcription 3 (Homo sapiens) (UniProt P40763); assay: LTEA_HepaRG_STAT3: Life Technologies and Expression Analysis (LTEA) Assay for Signal transducer and activator of transcription (STAT3) using HepaRG (AID 2283529; active = hit-call score of the fitted dose curve at least 0.9, where 1 is the maximum; inactive = score below 0.9); details: mRNA level, 48 h; actives raise or lower the signal
# Procedure, shortened: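 HepaRG, 48 h exposure, 8-pt half-log series (top 100 uM), 0.5% DMSO vehicle, duplicates. Readout: STAT3 transcript by Fluidigm qRT-PCR, housekeeping-normalized; bidirectional fit vs DMSO baseline.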
# [8] = read-out: sulfotransferase 2A1 (SULT2A1), SULT2A1 (gene 6822); assay: LTEA_HepaRG_SULT2A1: Life Technologies and Expression Analysis (LTEA) Assay for sulfotransferase 2A1 (SULT2A1) using HepaRG (AID 2283531; active = hit-call score of the fitted dose curve at least 0.9, where 1 is the maximum; inactive = score below 0.9); details: mRNA level, 48 h; actives raise or lower the signal
# Procedure, shortened: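 HepaRG, 48 h chemical exposure, 8-pt half-log curve from 100 uM in 0.5% DMSO, duplicates. Readout: TaqMan qRT-PCR of SULT2A1 mRNA, housekeeping-normalized. Bidirectional fit vs DMSO baseline.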
# [9] = read-out: Transforming Growth Factor (TGFB1), TGFB1 (gene 7040); assay: LTEA_HepaRG_TGFB1: Life Technologies and Expression Analysis (LTEA) Assay for Transforming Growth Factor (TGFB1) Transporter using HepaRG (AID 2283533; active = hit-call score of the fitted dose curve at least 0.9, where 1 is the maximum; inactive = score below 0.9); details: mRNA level, 48 h; actives raise or lower the signal
# Procedure, shortened: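 qRT-PCR readout of TGFB1 transcript in HepaRG lysates, normalized to three housekeeping genes; gain or loss of signal fitted relative to 0.5% DMSO vehicle. Exposure: 48 h, 8-point curve from 100 uM, duplicate wells.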
# TIMP1, TIMP1 (gene 7076) = assay: LTEA_HepaRG_TIMP1: Life Technologies and Expression Analysis (LTEA) Assay for TIMP1 using HepaRG (AID 2283534; active = hit-call score of the fitted dose curve at least 0.9, where 1 is the maximum; inactive = score below 0.9); details: mRNA level, 48 h; actives raise or lower the signal
# Procedure, shortened: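 HepaRG, 48 h exposure, 8-pt half-log series from 100 uM in 0.5% DMSO, duplicates; TIMP1 transcript by Fluidigm qRT-PCR, housekeeping-normalized; bidirectional curve fit vs DMSO baseline.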
# [10] = read-out: Tumor necrosis factor receptor 1 (TNFRSF1A), TNFRSF1A (gene 7132); assay: LTEA_HepaRG_TNFRSF1A: Life Technologies and Expression Analysis (LTEA) Assay for Tumor necrosis factor receptor 1 (TNFRSF1A) using HepaRG (AID 2283535; active = hit-call score of the fitted dose curve at least 0.9, where 1 is the maximum; inactive = score below 0.9); details: mRNA level, 48 h; actives raise or lower the signal
# Procedure, shortened: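 HepaRG, 48 h plating then 48 h chemical exposure, serum-free induction media; 8-pt CRC from 100 uM, half-log, 0.5% DMSO vehicle, duplicates. Readout: TaqMan qRT-PCR (Fluidigm), housekeeping-gene normalized; bidirectional fit vs DMSO.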
# [11] = read-out: Thyroid Hormone Responsive (THRSP), THRSP (gene 7069); assay: LTEA_HepaRG_THRSP: Life Technologies and Expression Analysis (LTEA) Assay for Thyroid Hormone Responsive (THRSP) using HepaRG (AID 2283536; active = hit-call score of the fitted dose curve at least 0.9, where 1 is the maximum; inactive = score below 0.9); details: mRNA level, 48 h; actives raise or lower the signal
# Procedure, shortened: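 qRT-PCR read-out (Fluidigm TaqMan), housekeeping-normalized (ACTB/GAPDH/POLR2A). HepaRG, 48 h chemical exposure, 8-pt half-log series from 100 uM in 0.5% DMSO, duplicates. Bidirectional curve fit vs 0.5% DMSO baseline.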
# [12] = read-out: UDP glucuronosyltransferase (UGT1A6), UGT1A6 (gene 54578); assay: LTEA_HepaRG_UGT1A6: Life Technologies and Expression Analysis (LTEA) Assay for UDP glucuronosyltransferase (UGT1A6) using HepaRG (AID 2283539; active = hit-call score of the fitted dose curve at least 0.9, where 1 is the maximum; inactive = score below 0.9); details: mRNA level, 48 h; actives raise or lower the signal
# Procedure, shortened: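 qRT-PCR readout of UGT1A6 mRNA (normalized to ACTB/GAPDH/POLR2A) in differentiated HepaRG cells after 48 h chemical exposure; 8 concentrations, top 100 uM, half-log steps, 0.5% DMSO. Bidirectional curve fit relative to DMSO baseline.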
# [13] = read-out: X-box binding protein 1 (XBP1), XBP1 (gene 7494); assay: LTEA_HepaRG_XBP1: Life Technologies and Expression Analysis (LTEA) Assay for X-box binding protein 1 (XBP1) using HepaRG (AID 2283540; active = hit-call score of the fitted dose curve at least 0.9, where 1 is the maximum; inactive = score below 0.9); details: mRNA level, 48 h; actives raise or lower the signal
# Procedure, shortened: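 HepaRG, 48 h exposure, 8-pt half-log CRC top 100 uM, 0.5% DMSO vehicle, duplicates. Readout: TaqMan qRT-PCR of XBP1 mRNA, housekeeping-normalised (ACTB/GAPDH/POLR2A); bidirectional fit vs DMSO baseline.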
# [14] = ATG_XTT_Cytotoxicity: Cytotoxicity Assessment in the Attagene TRANS-FACTORIAL HepG2 Assay (AID 2283584);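 for AC50: cells exposed to compound for 24 h before reading; active means loss of viability signal versus DMSO baseline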
# Procedure, shortened: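 XTT readout of cell number in transfected HepG2 cells, 24 h post-dosing; DMSO serves as negative control and baseline, with activity taken as loss of viability signal.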
# [15] = TOX21_p53_BLA_p2_viability: Viability Assessment in the Tox21 HCT-116 p53 Agonism Beta-lactamase Assay, Phase 2 (AID 2283591);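 note: compound exposure lasted 16 h at 37 °C; actives lower the ATP signal meaning cytotoxicity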
# Procedure, shortened: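 HCT116 p53-bla cells, 4000/well, dosed after 5 h plating (217-fold dilution of DMSO stocks) and incubated 16 h at 37C. Viability taken as cellular ATP by CellTiter-Glo luminescence after 30 min RT; signal loss marks cytotoxicity.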
# Signal transducer and activator of transcription 3 (Homo sapiens), sequence (P40763 whole entry, looked up): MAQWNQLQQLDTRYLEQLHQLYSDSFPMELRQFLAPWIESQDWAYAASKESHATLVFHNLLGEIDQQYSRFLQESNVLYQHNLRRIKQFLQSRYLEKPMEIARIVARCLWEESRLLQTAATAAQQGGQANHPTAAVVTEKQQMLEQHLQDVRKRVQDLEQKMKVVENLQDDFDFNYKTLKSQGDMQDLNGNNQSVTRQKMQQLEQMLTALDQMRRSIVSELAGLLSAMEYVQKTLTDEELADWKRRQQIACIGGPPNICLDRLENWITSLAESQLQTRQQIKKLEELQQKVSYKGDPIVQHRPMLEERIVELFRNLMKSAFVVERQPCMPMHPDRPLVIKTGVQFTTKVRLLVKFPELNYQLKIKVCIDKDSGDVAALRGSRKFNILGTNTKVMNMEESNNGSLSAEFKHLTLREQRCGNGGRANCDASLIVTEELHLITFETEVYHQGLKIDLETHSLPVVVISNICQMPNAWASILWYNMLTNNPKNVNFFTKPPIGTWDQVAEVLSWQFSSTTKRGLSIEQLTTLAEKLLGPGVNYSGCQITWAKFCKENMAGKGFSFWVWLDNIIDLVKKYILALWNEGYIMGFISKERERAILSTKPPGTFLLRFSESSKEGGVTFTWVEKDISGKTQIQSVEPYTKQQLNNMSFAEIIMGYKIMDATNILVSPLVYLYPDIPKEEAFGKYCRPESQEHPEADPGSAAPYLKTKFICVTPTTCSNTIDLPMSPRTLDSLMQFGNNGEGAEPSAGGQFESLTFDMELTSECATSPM
structure (smiles),measurement,setting,value
CC(=O)Nc1ccc(O)cc1,outcome,[1],inactive
same,outcome,"MYC, MYC (gene 4609)",inactive
same,outcome,[2],inactive
same,outcome,[3],inactive
same,outcome,[4],inactive
same,outcome,[5],inactive
same,outcome,[6],inactive
same,outcome,[7],inactive
same,outcome,[8],inactive
same,outcome,[9],inactive
same,outcome,"TIMP1, TIMP1 (gene 7076)",inactive
same,outcome,[10],inactive
same,outcome,[11],inactive
same,outcome,[12],inactive
same,outcome,[13],inactive
same,outcome,[14],inactive
COc1cccc(O)c1,outcome,[14],inactive
NCc1cccc(CN)c1,outcome,[14],inactive
same,outcome,[15],inactive
O=C1Cc2ccccc2N1c1c(Cl)cccc1Cl,outcome,[14],inactive
Cc1ccc(S(=O)(=O)O)cc1,outcome,[14],inactive
same,outcome,[15],inactive
c1cnc2c(c1)ccc1cccnc12,outcome,[14],inactive
same,outcome,[15],inactive
O=c1cc(-c2ccccc2)oc2ccc3ccccc3c12,outcome,[14],inactive
same,outcome,[15],inactive
Cc1cc(Cc2cc(C)cc(C(C)(C)C)c2O)c(O)c(C(C)(C)C)c1,AC50,[14],74.7 µM (active)
same,AC50,[15],10.8 µM (active) and 10.5 µM (active)
C=CC(=O)OCC(CO)(COCC(COC(=O)C=C)(COC(=O)C=C)COC(=O)C=C)COC(=O)C=C,AC50,[14],29.3 µM (active)
same,AC50,[15],4.15 µM (active)
Oc1ccc(Cc2ccccc2O)cc1,outcome,[14],inactive
same,outcome,[15],inactive
CCCCCC(C)OC(=O)COc1ccc(Cl)c2cccnc12 (centres undefined),outcome,[14],inactive
same,outcome,[15],inactive
CCCC=O,outcome,[14],inactive
same,outcome,[15],inactive
COC(O)c1ccccc1 (centres undefined),outcome,[14],inactive
NS(=O)(=O)O,outcome,[14],inactive
same,outcome,[15],inactive
O=S(=O)(O)c1ccccc1,outcome,[14],inactive
O=C1c2ccccc2C(=O)c2c(O)c(O)cc(O)c21,outcome,[14],inactive
same,outcome,[15],inactive
COc1cc([N+](=O)[O-])ccc1N,outcome,[14],inactive
same,outcome,[15],inactive

# Source: PubChem BioAssay (EPA / NIEHS)
